# Measured values reported in PubChem BioAssay AID1671202 (University of Kansas High Throughput Screening Laboratory, 2021).
# “And” between values parts separate entries of the source, which are not always exact repeats. Equal values may be shown once. In all, about 190,000 compounds went through this assay and about 6,900 (3.6%) were called active. No stated cut-off is given here; in the data, active means inhibition above about 50%; inactive means the rest. The full list was thinned out, with actives kept by preference. Some compounds were tested as several samples or in several runs, with calls that do not always agree.
# Molecular target: Huntingtin (Homo sapiens) (UniProt P42858)
# Sequence (P42858 whole entry, looked up, stated change not applied): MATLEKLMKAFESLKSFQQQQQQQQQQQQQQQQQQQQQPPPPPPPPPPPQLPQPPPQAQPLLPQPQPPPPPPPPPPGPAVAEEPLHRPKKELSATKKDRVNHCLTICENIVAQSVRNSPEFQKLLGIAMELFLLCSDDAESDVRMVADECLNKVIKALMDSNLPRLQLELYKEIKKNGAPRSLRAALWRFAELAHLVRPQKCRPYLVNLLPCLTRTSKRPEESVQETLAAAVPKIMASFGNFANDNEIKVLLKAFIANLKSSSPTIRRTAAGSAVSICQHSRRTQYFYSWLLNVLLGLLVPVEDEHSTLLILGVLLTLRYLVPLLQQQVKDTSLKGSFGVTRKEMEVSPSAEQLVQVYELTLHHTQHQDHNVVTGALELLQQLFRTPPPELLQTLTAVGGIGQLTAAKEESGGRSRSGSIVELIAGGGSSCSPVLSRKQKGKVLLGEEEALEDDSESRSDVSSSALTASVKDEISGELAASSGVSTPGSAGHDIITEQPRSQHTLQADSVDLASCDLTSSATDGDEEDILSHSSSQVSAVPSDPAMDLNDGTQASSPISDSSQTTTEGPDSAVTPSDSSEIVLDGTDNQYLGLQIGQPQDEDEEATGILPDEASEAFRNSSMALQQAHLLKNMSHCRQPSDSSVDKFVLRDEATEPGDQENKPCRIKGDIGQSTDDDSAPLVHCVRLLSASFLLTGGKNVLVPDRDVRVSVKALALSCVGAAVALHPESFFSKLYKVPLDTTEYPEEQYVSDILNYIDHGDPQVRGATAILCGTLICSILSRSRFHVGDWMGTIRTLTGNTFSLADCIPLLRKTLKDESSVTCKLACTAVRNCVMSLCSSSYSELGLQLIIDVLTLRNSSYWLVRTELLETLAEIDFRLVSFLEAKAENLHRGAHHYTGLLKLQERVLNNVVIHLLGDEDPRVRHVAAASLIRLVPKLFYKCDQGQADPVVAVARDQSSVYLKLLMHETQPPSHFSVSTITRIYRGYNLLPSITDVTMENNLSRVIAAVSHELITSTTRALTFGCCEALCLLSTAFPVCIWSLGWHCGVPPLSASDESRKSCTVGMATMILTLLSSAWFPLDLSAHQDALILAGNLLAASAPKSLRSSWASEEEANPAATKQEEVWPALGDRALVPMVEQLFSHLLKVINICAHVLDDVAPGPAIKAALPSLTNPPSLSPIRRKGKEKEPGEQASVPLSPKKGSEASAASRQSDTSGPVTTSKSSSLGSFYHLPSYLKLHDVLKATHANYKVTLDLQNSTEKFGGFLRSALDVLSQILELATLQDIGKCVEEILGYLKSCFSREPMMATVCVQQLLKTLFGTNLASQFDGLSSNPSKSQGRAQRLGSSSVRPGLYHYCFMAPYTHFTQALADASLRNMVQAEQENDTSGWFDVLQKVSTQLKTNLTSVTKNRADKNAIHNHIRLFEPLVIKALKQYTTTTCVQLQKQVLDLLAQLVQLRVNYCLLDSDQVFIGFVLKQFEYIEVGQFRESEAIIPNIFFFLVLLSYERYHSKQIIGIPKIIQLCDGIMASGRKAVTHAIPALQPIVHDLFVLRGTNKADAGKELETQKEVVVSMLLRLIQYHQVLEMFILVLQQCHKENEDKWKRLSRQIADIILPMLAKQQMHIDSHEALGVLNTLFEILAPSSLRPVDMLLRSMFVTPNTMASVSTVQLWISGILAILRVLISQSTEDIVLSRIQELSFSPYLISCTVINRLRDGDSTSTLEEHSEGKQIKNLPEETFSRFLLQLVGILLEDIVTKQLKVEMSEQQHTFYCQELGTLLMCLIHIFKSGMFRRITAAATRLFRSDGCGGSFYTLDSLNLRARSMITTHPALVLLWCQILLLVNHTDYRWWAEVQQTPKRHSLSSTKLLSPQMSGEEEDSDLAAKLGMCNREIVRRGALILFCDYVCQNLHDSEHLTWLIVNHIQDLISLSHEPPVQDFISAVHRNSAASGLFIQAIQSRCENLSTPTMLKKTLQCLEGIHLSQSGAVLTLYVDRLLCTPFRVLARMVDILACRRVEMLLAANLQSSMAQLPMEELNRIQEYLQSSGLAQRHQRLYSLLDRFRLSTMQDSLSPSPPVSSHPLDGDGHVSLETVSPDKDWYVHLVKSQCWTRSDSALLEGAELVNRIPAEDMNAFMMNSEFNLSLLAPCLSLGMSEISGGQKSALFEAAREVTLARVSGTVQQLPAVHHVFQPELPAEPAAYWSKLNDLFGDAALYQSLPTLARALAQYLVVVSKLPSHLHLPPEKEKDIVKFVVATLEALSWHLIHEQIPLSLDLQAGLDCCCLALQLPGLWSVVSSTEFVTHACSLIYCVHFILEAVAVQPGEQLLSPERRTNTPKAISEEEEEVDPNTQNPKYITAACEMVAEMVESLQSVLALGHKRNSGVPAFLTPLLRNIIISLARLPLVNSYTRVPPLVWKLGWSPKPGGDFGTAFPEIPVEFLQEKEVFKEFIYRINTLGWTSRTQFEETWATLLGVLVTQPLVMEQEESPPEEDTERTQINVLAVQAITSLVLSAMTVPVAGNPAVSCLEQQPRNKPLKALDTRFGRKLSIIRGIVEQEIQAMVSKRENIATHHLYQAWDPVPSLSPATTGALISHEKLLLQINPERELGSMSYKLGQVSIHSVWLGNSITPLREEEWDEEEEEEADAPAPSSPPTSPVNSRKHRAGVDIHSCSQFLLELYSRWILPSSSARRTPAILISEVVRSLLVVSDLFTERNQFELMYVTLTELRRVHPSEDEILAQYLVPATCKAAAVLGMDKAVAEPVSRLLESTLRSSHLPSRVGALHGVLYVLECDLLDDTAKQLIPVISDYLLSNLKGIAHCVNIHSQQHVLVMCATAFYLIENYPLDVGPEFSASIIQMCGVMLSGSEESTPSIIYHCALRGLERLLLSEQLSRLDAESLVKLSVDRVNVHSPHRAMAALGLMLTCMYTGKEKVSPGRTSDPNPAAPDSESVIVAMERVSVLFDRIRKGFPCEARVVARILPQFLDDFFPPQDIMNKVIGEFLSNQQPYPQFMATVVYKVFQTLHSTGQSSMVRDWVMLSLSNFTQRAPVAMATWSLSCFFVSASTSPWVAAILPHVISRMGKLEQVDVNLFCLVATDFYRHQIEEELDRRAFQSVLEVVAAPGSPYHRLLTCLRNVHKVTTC
# Experiment: mutant huntingtin-calmodulin interaction inhibitors – biochemical, AlphaScreen, primary screen (AID 1671202);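 further: 0% = both proteins with DMSO and 100% = one protein alone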
# Details: AlphaScreen His-mHTT/GST-CaM binding, luminescence; at 15 µM, stronger effect = higher value
row,Structure (SMILES),inhibition
1,CCOCCCNC(=O)C1(C)CCC(=O)N1c1ccc(F)cc1C (stereo not drawn),-2.61% (inactive)
2,c1csc(CN2CCN(c3cnn4cnnc4c3)CC2)c1,0.4% (inactive)
3,Nc1ncnc(N2CCN(c3ccccc3)CC2)c1[N+](=O)[O-],7% (inactive)
4,O=C(OCc1cn([C@@H]2C[C@H](c3ccc(Cl)cc3)N(Cc3cccs3)C[C@H]2O)nn1)c1ccccc1,2.5% (inactive)
5,O=C(NCc1cccs1)C1CCc2sc(C(=O)N3CCCCC3)cc2C1 (stereo not drawn),3.05% (inactive)
6,CCN1CCN(C(=O)c2c(C(C)C)nn(-c3cccc(Cl)c3)c2C(C)C)CC1,32.9% (inactive)
7,COC(=O)C1CN(CC(C)C)CCS(=O)(=O)N1Cc1ccc(F)cc1 (stereo not drawn),7.2% (inactive)
8,Cc1ccnc(N2CCCC(C(=O)NCCc3ccc(Cl)cc3)C2)n1 (stereo not drawn),7.6% (inactive)
9,Cn1nc(COc2ccccc2)c2c1CCN(C(=O)Nc1ccccc1F)C2,16.9% (inactive)
10,O=C(Cc1csc(NC(=O)C2CCCC2)n1)Nc1ccc2c(c1)Cc1ccccc1-2,-7.6% (inactive)
11,CCOC(CNC(=O)c1ccc2c(c1)nc(C)n2-c1cc(Cl)ccc1OC)OCC,52% (active)
12,COc1ccc2nc3sc(C(=O)N(C)c4cccc(C)c4)cc3cc2c1,5% (inactive)
13,O=C(C1COc2ccccc2O1)N1CCc2c(nc3cc(-c4ccccc4)[nH]n3c2=O)C1 (stereo not drawn),76.2% (active)
14,CC(C)C[C@@H](COc1ccccc1)N1CCN(CC(C)C)CCC1=O,5.6% (inactive)
15,CC(C)(C)C(=O)NCCNc1ccc([N+](=O)[O-])cc1,2.2% (inactive)
16,CCCCN(C)C(=O)C1CCCN(c2ncccc2-c2noc(C3CCC3)n2)C1 (stereo not drawn),23.9% (inactive)
17,Cc1cc(-c2[nH]c3c(c2-c2cc(C)sc2C)c(=O)n(C)c(=O)n3C)c(C)s1,-3% (inactive)
18,O=C(c1ccccc1F)N1CCCC(c2ccnc(-c3cccc(F)c3)n2)C1 (stereo not drawn),1.2% (inactive)
19,COc1ccc(C2CC(=O)C3=C(C2)Nc2ccccc2NC3c2cc(F)ccc2F)cc1 (stereo not drawn),23% (inactive)
20,Cc1ccc(C)c(N=c2oc3ccccc3cc2C(=O)Nc2nccs2)c1,-4% (inactive)
21,CN(C)CCCN1C(=O)C(=O)C(=C(O)c2ccccc2)C1c1cccc(Br)c1 (stereo not drawn),-1.6% (inactive)
22,COc1cc(OC)c(NC(=O)N2CC3CCCN3c3ccccc32)cc1Cl (stereo not drawn),38.8% (inactive)
23,Cn1cccc1C(=O)N1CC2CC1CC2NS(=O)(=O)c1cccs1 (stereo not drawn),14.1% (inactive)
24,Cc1ccc(Cl)cc1NC(=O)N1CC=C(c2cn(C)c3ncccc23)CC1,19.5% (inactive)
25,CC(=O)c1c(C(C)=O)c(C)n(Cc2ccco2)c1C,1.2% (inactive)

row,Structure (SMILES),inhibition
1,Cc1nnc2ccc(S(=O)(=O)N(Cc3ccccc3)c3ccc(F)cc3)cn12,-2.4% (inactive)
2,Cc1ccc(C2NC(=O)c3c(sc4c3CCCC4)N2)c(O)c1 (stereo not drawn),78% (active)
3,CCNC(=O)N(C)CC(=O)N1N=C(c2ccccc2F)CC1c1ccc(C)cc1 (stereo not drawn),24.6% (inactive)
4,COCC(=O)N1CCCN(c2nc3c(s2)c(C)nn3-c2ccc(C)cc2)CC1,45.2% (inactive)
5,CCN(CC(O)COC12CC3CC(CC(C3)C1)C2)C1CCCCC1 (stereo not drawn),-6.1% (inactive)
6,CCOc1c(Br)cc(/C=C2\NC(=O)N(Cc3ccccc3F)C2=O)cc1OC,-4% (inactive)
7,Cn1nccc1C(=O)N1CCCC(c2n[nH]c(C3CC3)n2)C1 (stereo not drawn),5.54% (inactive)
8,CCCCN(C)S(=O)(=O)c1ccc(C(=O)Nc2nnc(C)o2)cc1,32% (inactive)
9,Cc1ccc(C2CC(c3cccc(F)c3)=NN2C(=O)CN2CCOCC2)cc1 (stereo not drawn),67.8% (active)
10,CCN(CC)CC(O)COc1ccc(C23CC4CC(CC(C4)C2)C3)cc1 (stereo not drawn),98.6% (active)
11,Cc1ccc(C)c(CNC(=O)c2cc3n(n2)CCCN(Cc2ccc(F)cc2)C3=O)c1,50.5% (active)
12,COc1cc(CNc2cc(C)cc(C)c2)c([N+](=O)[O-])cc1OC,75% (active)
13,COCC(=O)N1CCCC(c2ccnc(-c3ccccc3)n2)C1 (stereo not drawn),-3.3% (inactive)
14,COc1ccccc1Oc1ncnc2scc(-c3ccc(F)cc3)c12,-1% (inactive)
15,COc1cccc2cc(-c3cc(=O)oc4cc5c(cc34)CCCC5)oc12,-2.8% (inactive)
16,COc1ccc(CC(=O)Nc2nnc(C3CC(=O)N(c4ccc(Cl)cc4)C3)o2)cc1 (stereo not drawn),22.1% (inactive)
17,O=C(NCc1ccc2c(c1)OCO2)c1cc2c(s1)CCN(C(=O)c1ccc(F)cc1)C2,1.84% (inactive)
18,Cc1cc(C)c(NC(=O)CNC(C)(C)C)c(C)c1,-2.1% (inactive)
19,N#Cc1ccc(CSc2ncccn2)cc1,-1.95% (inactive)
20,Cc1cc(S(=O)(=O)NCC2(O)CCOCC2)c(Cl)cc1Cl,-11.3% (inactive)
21,O=C(O)COc1ccccc1C(c1c[nH]c2ccccc12)c1c[nH]c2ccccc12,88.9% (active)
22,Cc1nc(-c2ccc(N3CCN(C(=O)C4CCCO4)CC3)nc2)no1 (stereo not drawn),-5.6% (inactive)
23,CCN(CC)CCCNc1c(CCC#N)c(C)c(C#N)c2nc3ccccc3n12,4% (inactive)
24,COc1ccc(/C=C2\N=C(c3ccc(Cl)c([N+](=O)[O-])c3)OC2=O)cc1OC,7% (inactive)
25,O=C(Cc1csc(NC(=O)c2ncccn2)n1)Nc1cccc2nsnc12,99.8% (active)

row,Structure (SMILES),inhibition
1,O=C(NCc1ccccn1)C1CC(=O)N(CCc2c[nH]c3ccc(F)cc23)C1 (stereo not drawn),46.9% (inactive)
2,COc1ccccc1N1CCN(C(=O)Cc2csc(Nc3nc(C)cc(C)n3)n2)CC1,65% (active)
3,Cc1ccccc1NC(=O)CSc1nnc(-c2ccco2)n1C,1% (inactive)
4,O=C(Nc1ccc(Cn2cncn2)cc1)c1ccc(Cl)cc1,17.8% (inactive)
5,COc1ccccc1-n1c(C)nc2cc(C(=O)NCc3cccnc3)ccc21,0% (inactive)
6,Cc1nc2sccn2c1-c1csc(Nc2ncccn2)n1,3% (inactive)
7,COc1cc(CN2CCN(Cc3cc(OC)c(OC)c(OC)c3)CC2)cc(OC)c1,-4.6% (inactive)
8,Oc1c(C(Nc2ccccn2)c2ccncc2)ccc2cccnc12 (stereo not drawn),100% (active)
9,O=C(Cc1ccccc1Cl)NCC1CCN(c2cc(-c3ccncc3)[nH]n2)CC1,-5.18% (inactive)
10,O=C1OC(c2cccc(F)c2)=N/C1=C\c1ccc(Br)cc1,-1% (inactive)
11,CC1(C)CC(=O)C2=C(C1)c1c(ccc3ncccc13)NC2c1ccc([N+](=O)[O-])cc1 (stereo not drawn),54% (active)
12,COCc1noc(C2CCCCN2CC(=O)NCc2cccs2)n1 (stereo not drawn),0.04% (inactive)
13,CN(C)c1ccc(Nc2nc(-c3ccc(Cl)cc3)cs2)cc1,57.2% (active)
14,Cc1ccccc1NC(=O)NCc1ccsc1,-8.6% (inactive)
15,COc1ccc(C2CC(=O)Oc3ccc(C(C)(C)C)cc32)cc1 (stereo not drawn),-22.8% (inactive)
16,N#C/C(=C\c1cccs1)c1nc(-c2ccc3c(c2)OCO3)cs1,-4.4% (inactive)
17,O=C(NC1CCCCC1)C1CC(c2ccc(F)cc2)=NO1 (stereo not drawn),-5.78% (inactive)
18,Cc1cccc(-c2cc(C3CCN(S(=O)(=O)c4cccc(C#N)c4)CC3)[nH]n2)c1,7.83% (inactive)
19,COc1ccc(C)cc1NC(=O)N1CCc2c(c(COCc3ccccc3F)nn2C)C1,33.8% (inactive)
20,CC(C)c1ccc(N2CC(C(=O)N(C)Cc3ccccc3)CC2=O)cc1 (stereo not drawn),56.5% (active)
21,CC(C)NC(=O)N1CCc2[nH]cnc2C1c1ccccn1 (stereo not drawn),83.5% (active)
22,COc1c(S(=O)(=O)Nc2ccc(CC(=O)O)cc2)ccc(Cl)c1Cl,-3% (inactive)
23,O=C(NCc1ccc2c(c1)OCO2)C1CCc2sc(C(=O)N3CCOCC3)cc2C1 (stereo not drawn),-0.39% (inactive)
24,CN(C)c1ccc(C(=O)N2CCCC(c3ccnc(Nc4cccc(F)c4)n3)C2)cc1 (stereo not drawn),80.1% (active)
25,CCOC1CCc2oc(-c3ccsc3)c(C#CC(C)(C)O)c21 (stereo not drawn),11.3% (inactive)

row,Structure (SMILES),inhibition
1,CCCCN(CC)C(=O)c1c[nH]c2ccc(S(=O)(=O)Nc3ccccc3F)cc2c1=O,14% (inactive)
2,COc1ccccc1OCC(=O)Nc1c2c(nn1-c1ccc(F)cc1)CS(=O)(=O)C2,-5.8% (inactive)
3,O=C(CSc1ccc(C(F)(F)F)cc1[N+](=O)[O-])Nc1ccccc1Cl,8% (inactive)
4,CN(C)c1ncccc1C(=O)Nc1ccccc1F,-5.3% (inactive)
5,OCCNc1ncnc2sc3c(c12)CCCCC3,1.3% (inactive)
6,COc1ccc(Cl)cc1C(=O)N1CCc2c(nc3cc[nH]n3c2=O)C1,9.45% (inactive)
7,CC(C)(C)[C@H]1CCSC2=NCCC[C@]2(c2ccccc2)C1,7% (inactive)
8,COc1ccc(C(=O)COc2ccc3c(c2)OC(=Cc2cc(OC)c(OC)c(OC)c2)C3=O)cc1,2.6% (inactive)
9,COc1ccc(C2CC(c3ccccc3F)=NN2C(=O)CN2CCOCC2)cc1 (stereo not drawn),50.5% (active)
10,COc1ccc2c(c1)c(=O)oc1c(C)c(OCc3ccc(C(=O)O)o3)ccc12,4% (inactive)
11,O=C1CCCC2=C1C(c1cccc(Br)c1)n1nc(-c3ccccc3)nc1N2 (stereo not drawn),-1.86% (inactive)
12,O=C(Nc1c2c(nn1-c1ccc(Cl)cc1)CSC2)c1cccc([N+](=O)[O-])c1,-9% (inactive)
13,CSC1=C(C#N)C(c2cccs2)CC(=O)N1 (stereo not drawn),-7.7% (inactive)
14,COc1cc(/C=C(\C#N)c2nc3ccc(C)cc3[nH]2)c(Br)cc1O,47.5% (inactive) and 79% (active)
15,CC1CCN(c2ccc(N)cc2)CC1,79.6% (active)
16,COc1ccccc1C(CCNCc1ccccc1)c1ccc2c(c1)OCO2 (stereo not drawn),47.4% (inactive)
17,O=C(Nc1nnc(Cc2cccs2)o1)c1ccc(Cl)cc1Cl,6% (inactive)
18,CC(=O)N1CCc2cc(N3CC(C(=O)Nc4ccc(C)cc4F)CC3=O)ccc21 (stereo not drawn),-5.06% (inactive)
19,O=C(NCc1ccco1)N1CCC2(CC1)Nc1ccccc1-n1cccc12,67.5% (active)
20,CCCCC(=O)N1CCc2cc(OC)c(OC)cc2C1COc1ccc(C(=O)OC)cc1 (stereo not drawn),18.4% (inactive)
21,CC1=NOC(=O)/C1=C/c1ccc(-c2cc(Cl)ccc2Cl)o1,-2% (inactive)
22,Cc1c(C)n(Cc2ccccc2)c2ccc(C(=O)N3CCN(C(=O)c4ccccc4)CC3)cc12,99% (active)
23,CC(=O)Nc1ccc(S(=O)(=O)N2CCN(C3CCCCCCC3)CC2)cc1,2% (inactive)
